PubChem BioAssay AID1220 (Sanford-Burnham Center for Chemical Genomics, 2008)
Out of some 190,000 compounds screened, about 1,300 (0.68%) were called active. Many of the other results were omitted from the sample, so actives are more common in it than they were. Values without a mark were called inactive. Rule as the data show it: active = inhibition above about 50%; inactive = the rest.

Target: Mannose-6-phosphate isomerase (Homo sapiens) (UniProt P34949)
Assay: human PMI inhibitors, high substrate, primary screen, biochemical, fluorescence intensity, high mannose 6-phosphate (AID 1220)
Conditions: recombinant PMI enzyme, coupled fluorescence intensity; at 20 µM; stronger effect = higher value

Mannose-6-phosphate isomerase (Homo sapiens), sequence (P34949 whole entry, looked up): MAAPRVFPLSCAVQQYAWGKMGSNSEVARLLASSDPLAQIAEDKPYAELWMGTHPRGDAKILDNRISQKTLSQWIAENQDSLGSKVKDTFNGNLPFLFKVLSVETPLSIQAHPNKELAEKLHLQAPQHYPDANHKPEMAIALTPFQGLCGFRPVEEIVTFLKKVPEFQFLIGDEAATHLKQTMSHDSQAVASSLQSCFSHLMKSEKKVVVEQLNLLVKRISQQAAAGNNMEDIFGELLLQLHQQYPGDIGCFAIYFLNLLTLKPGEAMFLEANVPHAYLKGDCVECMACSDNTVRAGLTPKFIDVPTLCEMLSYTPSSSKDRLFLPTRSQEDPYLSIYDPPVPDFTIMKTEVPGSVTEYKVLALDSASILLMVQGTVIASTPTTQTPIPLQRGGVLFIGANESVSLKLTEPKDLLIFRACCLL

Row | Structure (SMILES) | inhibition
1 | COc1cc(C(=O)O/N=C(\N)c2ccncc2)cc(OC)c1OC | -11.7%
2 | NC(=O)NC(=O)CC1S/C(=N/N=C2/NC(=O)CS2)NC1=O (stereo not given) | 24.9%
3 | C#CCNC(=O)C1=C[C@@H](c2ccccc2)C[C@@H](OCc2ccc(CO)cc2)O1 | 28.3%
4 | O=C(O)/C=C/C(=O)N1CCN(c2ccccc2F)CC1 | 2.7%
5 | COc1cccc(CN2CCN(Cc3cc(OC)c(OC)cc3[N+](=O)[O-])CC2)c1 | 53.2% (active)
6 | O=C(O)C1=C[C@H](c2csc3ccccc23)C[C@H](OCCCCO)O1 | -1.5%
7 | C=CCOc1c(Br)cc(CNc2ccc(NC(=O)C(C)C)c(OC)c2)cc1OCC | 57.7% (active)
8 | O=C(c1cnn(-c2ccccc2)c1)c1ccc2ccccc2c1O | 23.1%
9 | COc1ccc2[nH]c(=O)c(CNc3ccc(C)c(C)c3)cc2c1 | 48.9%
10 | O=c1c2cc(NC(=S)NCc3cccnc3)ccc2nc2n1CCCCC2 | 1.2%
11 | COc1cc(C2C3=C(Nc4ncnn42)c2ccccc2CC3)cc(OC)c1OC (stereo not given) | 51.9% (active)
12 | Clc1ccc(OCCSc2ncccn2)cc1 | 11.9%
13 | CN(C)S(=O)(=O)c1cccc(N2C(=O)CC3(CCCCC3)CC2=O)c1 | 0.9%
14 | COc1ccc(C(=O)C2C(c3ccc(-c4ccccc4[N+](=O)[O-])o3)NC(=O)NC2(O)C(F)(F)F)cc1 (stereo not given) | 43.4%
15 | Nc1cc2c(cc1[N+](=O)[O-])OCCO2 | 7.1%
16 | COCCNc1c(-c2ccc(OC)cc2)nc2ccc(Cl)cn12 | -8.6%
17 | Oc1c(C(c2ccc(Cl)cc2)N2CCCC2)cc(Cl)c2cccnc12 (stereo not given) | 44.8%
18 | CONC(=O)c1cc(OCC(F)(F)F)ccc1OCC(F)(F)F | -7.9%
19 | CN1CCOc2cc(S(=O)(=O)Nc3ccc(F)cc3)ccc21 | 0.5%
20 | O=C(Nc1ccccc1)C1=C[C@H](c2ccc3c(c2)OCO3)C[C@H](OCCCCO)O1 | 12.1%
21 | CCN(CC)C(=S)SCC(=O)c1ccccc1 | 7.7%
22 | Cc1ccc(C2NC(=O)NC3=C2CCc2ccccc23)cc1 (stereo not given) | 40.5%
23 | Cc1cccc(NC(=S)NCCc2ccccc2)n1 | 6.5%
24 | Oc1ccc2ccccc2c1/C=N/c1nccs1 | 62% (active)
25 | CC(C)(C)c1ccc2c(c1)N(CC(=O)O)C(=O)CO2 | -8.3%

Row | Structure (SMILES) | inhibition
26 | CN1/C(=C/c2cc[n+](C)c3ccccc23)C=Cc2ccccc21 | 58% (active)
27 | CCNC(=S)N/N=C/c1ccccc1[N+](=O)[O-] | -1.5%
28 | COc1ccc(O)c(C=NCC(C)N=Cc2cc(OC)ccc2O)c1 (stereo not given) | 51.9% (active)
29 | CCN(CC)c1ccc(N=Cc2ccc(N(CC)CC)cc2O)cc1 | 19.5%
30 | CCn1c(=O)c(C(=O)CN2CCN(S(=O)(=O)c3ccccc3)CC2)c(N)n(Cc2ccccc2)c1=O | 0.5%
31 | O=[N+]([O-])c1cc(CN2CCN(c3ccccc3)CC2)c(O)c2ncccc12 | 35.7%
32 | CCN(CC)S(=O)(=O)c1cccc(C(=O)N/N=C/c2cc(OC)c(O)c(OC)c2)c1 | 15.5%
33 | O=C(CCS(=O)(=O)Cc1ccc(Cl)cc1)NCCCN1CCOCC1 | 4.1%
34 | Cc1c(NC(=O)OCCSc2nc(N(C)C)nc(N(C)C)n2)sc(=S)n1C | 5.4%
35 | COc1cc(/C=N/NC(=O)CC2(C)OCCCO2)ccc1OCc1ccc(Cl)cc1Cl | 51.1% (active)
36 | Cc1cc(Cl)ccc1N=c1ssnc1Cl | 13.6%
37 | COc1cc(OC)cc(C(=O)OCC(=O)Nc2ccc(N3CCCCC3)cc2)c1 | -11.3%
38 | COc1cc(/C=N/NC(N)=O)ccc1OC(=O)c1ccco1 | 3.7%
39 | COCC(=O)N/N=C/c1c(C)[nH]n(-c2ccccc2)c1=O | -4.5%
40 | CCCCOC(=O)c1ccc(NC(=S)NC(=O)c2c(Cl)cnn2CC)cc1 | 17.1%
41 | COc1ccccc1-n1c(CNC(=O)c2cccc([N+](=O)[O-])c2C)n[nH]c1=S | -7.8%
42 | CCN1C(=O)c2cccc3c(S(=O)(=O)NCc4ccco4)ccc1c23 | 63% (active)
43 | CCOc1ccc(N=Nc2c(=O)[nH]n3c(C)cc(C)nc23)cc1 | 18%
44 | Cc1nnc(C)c2c(C)n(C(c3ccccc3)c3ccccc3)c(C)c12 | 8%
45 | N#Cc1c(N2CCCCC2)nc(N)c2c(N)nc3c(c12)CC(CCl)O3 (stereo not given) | 47.3%
46 | CC1CCCCC1N1CCN(C(=O)c2cccc(F)c2)CC1 (stereo not given) | -10.5%
47 | CCOC(=O)/C(C#N)=C/c1cc2ccc(C)cc2nc1Cl | 21.5%
48 | O=C(N/N=C/c1ccc(Br)o1)c1ccc2c(c1)OCCO2 | 0%
49 | O=c1cc(O)c2sc(Nc3ccc(F)c(Cl)c3)nc2[nH]1 | 57.5% (active)
50 | CCCCCCCCCCCCCCCC[n+]1cccc2ccccc21 | -9.4%

Row | Structure (SMILES) | inhibition
51 | Cc1ccc(NS(=O)(=O)c2ccc(Br)cc2)nc1 | 0.3%
52 | CC(C)OCCCNc1ncc2c(n1)CC(c1cccs1)CC2=O (stereo not given) | 61.9% (active)
53 | COCCn1c(C)cc(C(=O)COc2cccnc2[N+](=O)[O-])c1C | 59.4% (active)
54 | O=C(COC(=O)c1c2ccccc2cc2ccccc12)Nc1ncc(C(F)(F)F)cc1Cl | 2.9%
55 | COc1ccc(/C=N/NC(=O)c2nn(-c3ccc(C)c(C)c3)c(=O)c3ccccc23)cc1 | 22.6%
56 | COc1ccc(/C=N/Nc2nc(N3CCCC3)nc(N3CCCC3)n2)cc1 | 0.1%
57 | Nc1ccc(-c2ccc(N)c([N+](=O)[O-])c2)cc1[N+](=O)[O-] | -2.3%
58 | Cc1ccc(NC(=O)CSc2nc(N)c(-c3ccccc3)c(=O)[nH]2)cc1Cl | -0.7%
59 | CC(NS(=O)(=O)c1ccc(Br)cc1)C(c1cccs1)N1CCOCC1 (stereo not given) | 10.2%
60 | CC(=O)NC(=S)Nc1ccc([N+](=O)[O-])cc1C | -6%
61 | Cc1c(-n2cc(C(=O)O)c(=O)c3cc(F)c(N4CCCC4)c(F)c32)c(=O)n(-c2ccccc2)n1C | 16%
62 | CC/C(=N\Nc1ccccc1[N+](=O)[O-])c1ccc(O)cc1 | -0.4%
63 | CC(=O)n1cc([C@H]2C=C(C(=O)NCc3ccccc3)O[C@@H](OCCCCO)C2)c2ccccc21 | 46.3%
64 | CCc1ccc(NCc2cc3c(C)nn(-c4ccccc4)c3[nH]c2=O)cc1 | 8.8%
65 | CCn1c(SCC(=O)N2CCCCC2C)nc2ccsc2c1=O (stereo not given) | -3.6%
66 | CC1(C)CC(=O)C(C=Nc2ccc3c(c2)OCO3)=C(O)C1 | 14.2%
67 | COc1ccc(NC(=O)CSc2nc3c(c(=O)n2-c2ccccc2)SCC3)c(OC)c1 | 2.7%
68 | CCOC(=O)C1CCN(C(C)=C2C(=O)c3ccccc3C2=O)CC1 | -9.2%
69 | CCn1c(CSc2nc3ccccc3s2)nnc1SCC(N)=O | 1.7%
70 | O=C(CCN1C(=O)C2C3C=CC(C3)C2C1=O)Nc1ccccc1 (stereo not given) | -8.2%
71 | C=CCSc1nnc(NC(=O)c2cn(CC)c3nc(C)ccc3c2=O)s1 | -1.9%
72 | Cc1cccc2cc(CN(CCCN(C)C)C(=S)NCCc3ccccc3)c(=O)[nH]c12 | -1.6%
73 | C/C(=C\C(=S)Nc1ccccc1)Nc1ccc2ccccc2c1 | 60% (active)
74 | CCCc1nnc2c(N(C)S(=O)(=O)c3ccccc3)nc3ccccc3n12 | 4.2%
75 | O=C1OC(Nc2cc(Br)cc3cccnc23)c2ccccc21 (stereo not given) | 50.7% (active)

Row | Structure (SMILES) | inhibition
76 | C/C(=N\NC(=O)c1nn(C)c(C)c1Br)c1ccc(NC(=O)c2ccccc2F)cc1 | 10.7%
77 | O=C(Nc1cccc2nsnc12)c1ccc(-c2cccc(Cl)c2)o1 | 50.2% (active)
78 | Cc1ccc(N2C(=S)SC3CS(=O)(=O)CC32)cc1 (stereo not given) | -0.7%
79 | Cc1c(C(=O)Nc2cccc3cccnc23)oc2ccccc12 | -0.2%
80 | COC(=O)c1cc(S(=O)(=O)n2nc(C)c(Br)c2C)c(Cl)cc1Cl | -5%
81 | O=C(CCN1C(=O)C2C3C=CC(C4CC34)C2C1=O)Oc1ccccc1 (stereo not given) | -3.5%
82 | OCC(CO)(CO)N=Cc1cc(Br)ccc1O | 27%
83 | CC1CC(C)CN(CC(=O)c2cccs2)C1 (stereo not given) | -20.3%
84 | Cc1ccc(NCCC(=O)c2cccs2)cc1Cl | 18.9%
85 | Cc1ccccc1Cc1ccc(Cl)nn1 | -8.8%
86 | CCn1c(C)nc2cc(C(=O)N/N=C/c3ccccc3C)ccc21 | -6.4%
87 | COc1ccc(C(C(=O)NC2CCCC2)N(Cc2ccccc2)C(=O)c2nsc(Cl)c2Cl)cc1 (stereo not given) | 21.1%
88 | CCOc1ccc(C(=O)CCNC(Cc2cnc[nH]2)C(=O)O)cc1 (stereo not given) | 3.4%
89 | COC(=O)c1ccc(NC(=O)C2CCCN2S(=O)(=O)c2ccc(C)cc2)cc1 (stereo not given) | 2.7%
90 | CC(=O)c1ccc(-c2cccs2)s1 | 0.2%
91 | Oc1ccc2ccccc2c1CN1CCN(c2ccccc2F)CC1 | 29.8%
92 | Cc1ccc(NC(=S)/C(=C(\[O-])c2ccc(Cl)s2)[n+]2cccc(CO)c2)cc1C | 10.4%
93 | O=C1OC(Nc2ncccn2)c2ccccc21 (stereo not given) | 5.1%
94 | Fc1ccc2nc(C3CCN(Cc4nc(CC5CC5)no4)CC3)[nH]c2c1 | -5.1%
95 | COC(=O)c1cn(CC(=O)NC2CCCCCC2)c2ccccc12 | 4.4%
96 | CCc1ccccc1N1CSC2=C(C#N)C(c3cc(OC)c(OC)cc3OC)CC(=O)N2C1 (stereo not given) | 9%
97 | CCOC(=O)C1=C(C)NC(C)=C(C(=O)OCC)C1C(=O)OCC(=O)c1ccc2c(c1)OCCO2 | 14.5%
98 | N#C/C=C\Oc1ccc(Cl)cc1N | 57.9% (active)
99 | CC(C)(C)c1cc2cccnc2n1Cc1cccc(Cl)c1 | 1.9%
100 | Cc1c(NC(=O)C2CCCCN2S(=O)(=O)c2ccc(Cl)cc2)c(=O)n(-c2ccccc2)n1C (stereo not given) | 4.8%
